Assay [1] can be described thus: viability loss in pontine glioma line – cell-based, SU-DIPG-XIII, MIPE4.0, CellTiter-Glo, qHTS, dose response (AID 1347061; cut-off not given, nearly all actives have AC50 up to about 37 µM;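 note: cells exposed to compound for 48 hours before readout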). To be noted: CellTiter-Glo ATP luminescence. Background: Cellular ATP, detected with luciferase, serves as a proxy for viable cell number.
Assay [2] can be described thus: viability loss in pontine glioma line – cell-based, JHH-DIPG-1, MIPE4.0, CellTiter-Glo, qHTS, dose response (AID 1347062; cut-off not given, nearly all actives have AC50 up to about 27 µM;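 for AC50: cells exposed to compound for two days before readout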). To be noted: JHH-DIPG-1 viability, CellTiter-Glo ATP luminescence.
The nature of assay [3]: viability loss in pontine glioma line – cell-based, SU-DIPG-IV, MIPE4.0, CellTiter-Glo, qHTS, dose response (AID 1347063).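 Note: compound exposure lasted 48 hours before the viability readout.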 To be noted: CellTiter-Glo ATP luminescence.
Assay [4] in a line: viability loss in pontine glioma line – cell-based, SU-DIPG-XXV, MIPE5.0, CellTiter-Glo, qHTS, dose response (AID 1347065; cut-off not given, nearly all actives have AC50 up to about 26 µM;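 note: cells exposed to compound for 48 hours before ATP readout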). To be noted: CellTiter-Glo ATP luminescence.
Assay [5] is described as follows: growth inhibition of DIPG cells – cell-based, MIPE4.0 library, CellTiter-Glo luminescence, qHTS (AID 1347066).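 Note: cells exposed to compound for 48 hours before readout.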 To be noted: SU-DIPG-VI viability, CellTiter-Glo ATP luminescence.
Assay [6] can be described thus: JHH-DIPG-1 glioma cell viability, MIPE5.0 library, CellTiter-Glo luminescence, qHTS (AID 1347067; cut-off not given, nearly all actives have AC50 up to about 26 µM;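 note: cells exposed to compound for 48 hours before readout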). To be noted: JHH-DIPG-1 glioma viability, CellTiter-Glo ATP luminescence.
Assay [7] is described as follows: growth inhibition of DIPG cells – cell-based, MIPE5.0 library, qHTS (AID 1347068; cut-off not given, nearly all actives have IC50 up to about 30 µM). To be noted: SU-DIPG-XXV viability. In general terms: Quantitative high-throughput screening tests each substance at several concentrations.

Inconclusive results are not listed. The source made the active and inactive calls. Unless noted, no cut-off is given here; in the data, nearly all actives have AC50 up to about 30 µM.

By AC50 is commonly meant the concentration giving half of the maximal activity seen.

Regarding `COc1ccc(CC2SC(=O)NC2=O)cc1C(=O)NCc1ccc(C(F)(F)F)cc1` (stereo not given), the outcome in assay [1], in assay [2], in assay [3], in assay [4], in assay [5] and in assay [6] was inactive. Also, in assay [7], the compound was classed as inactive.

Turning to `Nc1nc(=O)n([C@H]2CSC(CO)O2)cc1F` (stereo not given in full), the call in assay [1], in assay [2], in assay [3] and in assay [5] was inactive.

Turning to `CCC[C@H]1C[C@H](C(=O)N[C@@H]([C@@H]2O[C@@H](SC)[C@@H](O)[C@@H](O)[C@H]2O)[C@H](C)Cl)N(C)C1`, the compound was classed as inactive in assay [1], in assay [2], in assay [3] and in assay [5].

As for `CC(C)(C)COc1ccc(-n2cc(C(=O)O)cn2)cc1C#N`, the compound was classed as inactive in assay [1], in assay [2], in assay [3], in assay [4], in assay [5] and in assay [7].

In the case of `C[C@H](NCc1ccc(OCc2cccc(F)c2)cc1)C(N)=O`, the AC50 was 18.7 µM (active) in assay [1], 4.69 µM (active) in assay [2], 9.35 µM (active) in assay [3] and 14.8 µM (active) in assay [5].

On to `CN[C@H]1[C@H](O[C@@H]2[C@H](O[C@@H]3[C@@H](O)[C@@H](O)[C@@H](N=C(N)N)[C@@H](O)[C@H]3N=C(N)N)O[C@H](C)[C@@]2(O)C=O)O[C@@H](CO)[C@@H](O)[C@H]1O`, for which the result in assay [1], in assay [2], in assay [3] and in assay [5] was inactive.

`Cc1ccnc(NS(=O)(=O)c2ccc(NC(=O)Nc3ccc(S(=O)(=O)Nc4nccc(C)n4)cc3)cc2)n1`: the compound was classed as inactive in assay [1], in assay [4], in assay [5], in assay [6] and in assay [7]. Further, the figures for the AC50 in assay [2] and in assay [3] were 2.64 µM (active) and 14.8 µM (active), respectively.

`CN(C)c1nc(Cc2ccc(NC(=O)c3ccc(C(F)(F)F)cc3)cc2)nc(N(C)C)c1CC(=O)O`: the call in assay [1], in assay [2], in assay [3] and in assay [5] was inactive.

The values above are taken from PubChem BioAssay.
